Sampled rows, rich in hits. Any-hit rate of the full collection: about 1.4%.
EBNA-1 inh – blocks EBNA-1 binding to DNA. inhibition, % at 14.8 µM. 300,000 tested, 0.34% active. EBNA-1 DNA binding, fluorescence polarization. AID 1950; in the data active means inhibition above about 28%
LANA-H2A inh – blocks KSHV LANA binding to histone H2A/H2B; cell-free LANA-H2A/H2B peptide, fluorescence polarization; Q9QR71; inhibition, % (no concentration beside the values); 320,000 tested, 0.6% active; in the data active means inhibition mostly above about 10%, no sharp cut-off; inactive means mostly below about 6.7%
LYPLA1 inh – LYPLA1 (human) inhibition in PME1 counter-screen; O75608; recombinant LYPLA1, FP-Rh probe fluorescence polarization; inhibition, % at 5.9 µM; 320,000 tested, 0.16% active;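 active means inhibition above the mean of all tested compounds plus 3 SD, set per campaign, cut at about 14% in these data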;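 further: inhibitors block serine hydrolase probe labeling of LYPLA1 so polarization falls; 0% = enzyme with DMSO and 100% = wells lacking LYPLA1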
Target sequence (O75608 whole entry, looked up): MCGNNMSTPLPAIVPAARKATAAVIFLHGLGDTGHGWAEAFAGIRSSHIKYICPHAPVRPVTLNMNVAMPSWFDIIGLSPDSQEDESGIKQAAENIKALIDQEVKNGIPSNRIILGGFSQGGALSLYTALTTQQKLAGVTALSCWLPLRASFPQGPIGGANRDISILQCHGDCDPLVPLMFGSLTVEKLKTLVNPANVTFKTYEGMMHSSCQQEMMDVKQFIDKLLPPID
ZTA counter – counter-screen for EBNA-1 inhibitors: inhibitors of Epstein-Barr virus ZTA; 320,000 tested, 0.15% active; AID 2234; ZTA-DNA binding, fluorescence polarization; inhibition, % at 11 µM; in the data active means inhibition above about 33%
Target sequence (P03206 whole entry, looked up): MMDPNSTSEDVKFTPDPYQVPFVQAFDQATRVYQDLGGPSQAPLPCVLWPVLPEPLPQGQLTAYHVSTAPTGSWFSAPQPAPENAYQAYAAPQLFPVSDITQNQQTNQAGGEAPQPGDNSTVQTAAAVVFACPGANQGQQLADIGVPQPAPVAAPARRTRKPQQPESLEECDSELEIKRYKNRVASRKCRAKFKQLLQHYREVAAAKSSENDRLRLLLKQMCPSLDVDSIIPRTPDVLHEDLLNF
LYPLA2 inh – counter-screen for PME1 inhibitors: inhibitors of human LYPLA2; O95372; recombinant LYPLA2, FP-Rh probe fluorescence polarization; inhibition, % at 5.9 µM; 320,000 tested, 0.38% active; AID 2177;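 active means inhibition above the screen-wide mean plus 3 SD, limit set per campaign, cut at about 26% in these data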;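 further: 0% = LYPLA2 with DMSO and 100% = wells lacking LYPLA2 enzyme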
An asterisk follows results filed as active; . = no result shown; + = active, no number; ! = not active in a repeat.

SMILES | EBNA-1 inh | LANA-H2A inh | LYPLA1 inh | ZTA counter | LYPLA2 inh
OC(CNCCc1ccc(C(F)(F)F)cc1)COC(c1ccccc1)c1ccccc1 (stereo unspecified) | -12.6 | -3.6 | 2.7 | -0.2 | 9.1
Cc1ccc(NC(=O)C(=O)NCCc2c[nH]c3ccccc23)cc1C | 4.6 | 1.7 | -2.6 | -8.2 | -4.3
CCC(C)NC(=O)c1ccccc1NC(=O)Nc1ccccc1 (stereo unspecified) | 1.6 | 15.8* | 0.9 | -29.5 | 3.0
O=C(CCOc1ccccc1)NCC(c1ccco1)N1CCCCC1 (stereo unspecified) | 1.3 | 7.9* | 2.0 | 7.2 | 3.4
CN(C(=O)Cn1cc(C(F)(F)F)cc(Cl)c1=O)C1CCS(=O)(=O)C1 (stereo unspecified) | -1.3 | -4.1 | -1.8 | -11.3 | -4.9
Cc1noc(C)c1NC(=O)Nc1ccc2c(c1)C(=O)N([C@H](C)CO)C[C@H](C)[C@@H](CN(C)S(C)(=O)=O)O2 | . | 7.2 | . | . | .
COc1ccc(NC(=O)CN(C)C(=O)CSCc2ccc(C)cc2)cc1 | -5.9 | 0.6 | 1.9 | -12.5 | 2.1
COc1ccc(CCNC(=O)c2ccc(CS(=O)(=O)c3ccc(C)cc3)o2)cc1OC | 3.4 | -0.4 | -4.1 | 9.5 | -1.6
CC(C)CNC(=O)CN(c1cccc(Cl)c1)S(C)(=O)=O | -3.0 | 3.9 | 0.2 | -1.4 | 8.6
CCN(CC)c1ccc(NC(=O)CCc2nnc3ccc(N4CCCC4)nn23)c(C)c1 | -6.3 | 28.8* | 0.9 | -13.3 | -0.5
O=C(O)c1cc(NC(=O)c2ccc3c(c2)C(=O)N(Cc2cccnc2)C3=O)cc(C(=O)O)c1 | 2.9 | 2.3 | -1.5 | 0.0 | -4.9
CCCN1C2CCCC1CC(NC(=O)c1ccccc1Br)C2 (stereo unspecified) | -3.4 | 3.1 | -0.2 | 1.4 | 3.0
COc1ccc(CCN2CCCC(CN(C)C(=O)c3ccoc3)C2)cc1 (stereo unspecified) | . | 15.4* | . | . | .
CC(=O)N1CCC(N2CCN(Cc3ccc(C)cc3)C(CCO)C2)CC1 (stereo unspecified) | -15.1 | 76.9* | 0.6 | -9.9 | 2.4
CC(C)CCc1noc(CN2CCN(CC(=O)NC(C)C)CC2)n1 | -5.8 | -2.2 | 2.3 | -22.7 | 8.2
CC(C)OCCCNC(=O)CN1C(=O)CSc2ccc(S(=O)(=O)N3CCCCC3)cc21 | -5.4 | 21.7* | -4.2 | 0.9 | -10.0
CCOc1ccc(NC(=O)C2CCN(C(=O)C3CC(=O)N(c4ccc(C)cc4)C3)CC2)cc1 (stereo unspecified) | 1.0 | 4.3 | -1.6 | -8.5 | 5.2
COCCNc1ncnc2c1cnn2-c1ccc(Cl)cc1 | 0.1 | 20.4* | 0.6 | 6.8 | 2.0
O=C(Nc1cccnc1)c1cc(-c2cccs2)on1 | 14.1 | 91.8* | -1.3 | -6.6 | 0.9
O=C(OCCCN=C1NS(=O)(=O)c2ccccc21)c1ccc([N+](=O)[O-])cc1 | 2.1 | 3.5 | -1.9 | 10.0 | -2.0
Cc1ccc(NC(=O)C2C3C=CC4(O3)C2C(=O)N(CCCN2CCCCC2)C4C(=O)NC2CCCCC2)cc1C (stereo unspecified) | -14.0 | -6.3 | -1.2 | 1.5 | 4.7
CCC(NC(=O)Nc1cc(C)on1)(C(F)(F)F)C(F)(F)F | -8.1 | -0.9 | 2.9 | 7.5 | 4.3
O=C(CN1CCOCC1)Nc1cc(C(F)(F)F)ccc1Cl | 7.2 | 0.1 | -2.3 | 4.3 | 7.4
C[C@H](CO)N1C[C@H](C)[C@@H](CN(C)S(=O)(=O)c2ccc(F)cc2)Oc2c(NC(=O)Nc3ccc(C(F)(F)F)cc3)cccc2C1=O | . | -2.8 | . | . | .
Cc1cc(C)c(NC(=O)CS)c(Cl)c1 | -6.2 | 18.4* | 4.0 | -21.4 | 9.8
SMILES | EBNA-1 inh | LANA-H2A inh | LYPLA1 inh | ZTA counter | LYPLA2 inh
Cc1cc(O)c(C=O)c2c1C(=O)Oc1c(CO)c(O)c3c(c1O2)C(O)OC3=O (stereo unspecified) | 22.8 | -1.5 | -4.0 | 97.0* | 2.0
COc1ccc2nc(NC(=O)c3cccc(-c4cc5ccccc5oc4=O)c3)sc2c1 | 44.3* | -3.8 | -8.5 | 14.1 | -6.1
O=C(O)c1ccccc1Nc1ccc([N+](=O)[O-])cc1C(=O)O | 3.8 | 2.4 | -3.1 | 4.2 | -6.8
O=C(NCCNc1ccc(Cl)cc1[N+](=O)[O-])c1cccnc1 | 8.8 | 11.9* | 5.7 | 5.0 | 5.2
Cc1cc(C)cc(C(=O)OCC(=O)N2CCCCCC2)c1 | . | . | -0.4 | 0.9 | 1.8
CSCCC(NC(=O)COc1ccccc1)C(=O)N(C)Cc1ccc(Cl)cc1Cl (stereo unspecified) | . | 2.6 | -0.3 | -9.4 | 9.0
CCOC(=O)C1=C(C)Nc2nc3ccccc3n2C1c1ccc(O)cc1 (stereo unspecified) | -3.3 | -1.9 | 0.6 | -1.5 | 2.4
CC(=O)c1ccc(N2CCN(C(=S)Nc3ccc(Oc4ccccc4)cc3)CC2)cc1 | 3.8 | -2.7 | 4.6 | 2.4 | 32.1*
O=C(NCc1ccco1)C1CCC(N2C(=O)C3C4CCC(C4)C3C2=O)CC1 (stereo unspecified) | -14.3 | -4.9 | -1.1 | -3.6 | -2.9
N#C/C(=C\c1ccc([N+](=O)[O-])o1)C(=O)Nc1ccc(F)cc1 | 37.1* | 0.3 | -1.4 | 79.3* | 5.5
CCOC(=O)c1ccc(NC(=O)CCc2nnc3ccc(N4CCCC4)nn23)cc1 | 4.0 | 1.6 | -2.8 | 9.4 | 1.1
CCN1CCc2nc3sc(C(=O)N4CCc5ccccc5C4)c(N)c3cc2C1 | -13.7 | 5.6 | 0.0 | -8.3 | 7.1
Cc1c(NC(=O)c2cc(-c3cccs3)on2)c(=O)n(-c2ccccc2)n1C | -12.6 | 174.6* | -2.8 | -12.5 | -2.2
CCn1c(SCc2nc3sc(C(=O)O)c(C)c3c(=O)[nH]2)nnc1-c1ccc(Cl)cc1 | 0.8 | + | 0.9 | 7.2 | 8.4
COc1ccc(CCNC(=O)CN2C(=O)COc3ccc(S(=O)(=O)N4CCOCC4)cc32)cc1OC | -3.6 | 1.0 | -3.0 | 4.7 | -3.3
O=C(CSc1ccc2nnc(CCNC(=O)c3ccccc3)n2n1)NCCc1ccccc1 | -0.3 | 1.5 | -1.8 | -7.8 | 0.0
C[C@@H]1CN([C@H](C)CO)C(=O)c2cc(NC(=O)Nc3ccc(C(F)(F)F)cc3)ccc2O[C@H]1CN(C)S(=O)(=O)c1ccc(Cl)cc1 | . | + | . | . | .
COc1ccccc1N1CCN(CC(O)COc2cccc3ccccc23)CC1 (stereo unspecified) | -0.5 | 23.5*! | 0.6 | 6.0 | -1.4
COc1cc2c(cc1NC(=O)CSc1ccccc1)oc1ccccc12 | 6.7 | -2.4 | -6.9 | 33.5* | -13.4
O=C(Nc1ccccc1Oc1ccsc1C(=O)O)c1ccccc1F | -5.6 | 97.9* | -1.1 | -5.5 | -0.4
CCCCN(C(=O)CCCc1nc2ccccc2s1)c1c(N)n(CC(C)C)c(=O)[nH]c1=O | . | 176.4* | -2.3 | -13.7 | -6.0
NC(=O)c1ccc(Oc2ccc(-c3nnco3)cc2)c([N+](=O)[O-])c1 | -12.5 | -0.1 | -2.2 | 14.9 | 7.8
COc1ccc2c(c1OC)C(=O)OC2C1c2c(cc3c(c2OC)OCO3)CCN1C (stereo unspecified) | 0.8 | 5.3*! | -3.5 | -6.5 | -4.3
COc1ccc(/C=C2\SC(=S)N(CC(=O)N(C)C3CCS(=O)(=O)C3)C2=O)cc1 (stereo unspecified) | -8.7 | 14.1* | -3.6 | -13.5 | -6.5
COc1ccc(Nc2nc3ccccc3c(=O)[nH]2)cc1 | -10.0 | 21.5* | 0.6 | -21.3 | 1.2
